# High-throughput results: PubChem BioAssay, Emory University Molecular Libraries Screening Center
# Measles inh: inhibitors of measles virus growth in infected cells; infected Vero cells, GFP fluorescence, 64 h; hits give low values; z-score (concentration not given with the values); 33,000 compounds, 0.1% hits; AID 745; in the data active = z-score below about -3
# * marks the source's active call; other numbers are inactive results. Shown is part of a subset that was picked to be rich in hits.
SMILES,Measles inh
O=C(COC(=O)c1ccc2c(c1)C(=O)N(c1ccccc1Cl)C2=O)c1cccc([N+](=O)[O-])c1,0.75
COc1cc(C(=O)NCc2ccccn2)c([N+](=O)[O-])cc1OC,-0.19
COc1ccc(OC)c(-n2c(=S)[nH]c3cc(C(=O)Nc4ccc5c(c4)CCC5)ccc3c2=O)c1,1.9
COc1ccc(NC(=O)c2ccc(NS(=O)(=O)c3c(C)noc3C)cc2)cc1OC,0.34
Cn1c(=O)c2c(-c3ccccc3)n(-c3ccc(Br)cc3)cc2n(C)c1=O,1.4
FC(F)(F)c1ccccc1CN1CCN(C2CCCCC2)CC1,0.86
O=C(CCN1C(=O)C2C3C=CC(CC3)C2C1=O)Nc1nccs1 (stereo not given),0.81
Cc1c(Cl)cccc1C1OC2(C(=O)c3ccccc3C2=O)C2C(=O)N(c3ccc(Cl)cc3)C(=O)C12 (stereo not given),-1.6
COC(=O)CC1SC(=O)NC1=Nc1ccc(O)cc1 (stereo not given),-0.09
CCOc1ccc(NC(=O)CC23CC4CC(CC(C4)C2)C3)cc1,-0.82
O=C(Cc1c[nH]c2ccccc12)NC1(C(=O)NC2CCCCC2)CCCCC1,-0.98
COC(=O)c1ccccc1NC(=O)CCS(=O)(=O)c1ccc(Br)s1,0.65
CCc1noc(C)c1C(=O)N1CC(C)OC(C)C1 (stereo not given),-0.49
COc1ccc(OCc2nc3ccccc3n2CCC(C)C)cc1,0.58
O=C(Nc1sc2c(c1C(=O)NCC1CCCO1)CCCC2)c1ccco1 (stereo not given),-1.2
CC(=O)c1ccc(NC(=O)c2ccc(NS(=O)(=O)c3c(C)noc3C)cc2)cc1,-0.94
O=C(Nc1cccc(-c2nc3ccccc3s2)c1)c1ccc(Br)o1,-4.2*
COc1ccc2nc(SCc3ccc(C)cc3)[nH]c2c1,0.61
CC(C)OC(=O)c1c(NC(=O)c2ccc(Cl)c([N+](=O)[O-])c2)sc2c1CCCC2,-3.8*
COc1ccc(NC(=O)c2sc(=S)n3c2[nH]c(=O)c2sccc23)cc1OC,0.12
COc1ccc(N2C(=O)c3ccc(C(=O)OCC(=O)c4cccc([N+](=O)[O-])c4)cc3C2=O)cc1,-5*
COc1ccc(N2CCN(C(=O)c3ccc(-n4c(=S)[nH]c5ccccc5c4=O)cc3)CC2)cc1,2.3
CCc1ccc(NC(=O)C2CCN(C(=O)c3ccccc3C)CC2)cc1,-5*
O=C(NCc1n[nH]c(=S)n1-c1cccc(C(F)(F)F)c1)c1ccccc1,1.9
Cc1cc(C)c(N2C(=O)c3ccc(C(=O)Nc4cccc(I)c4)cc3C2=O)c(C)c1,-0.15
SMILES,Measles inh
O=C(O)c1ccc(N2C(=O)C3C4C=CC(C4)C3C2=O)cc1 (stereo not given),0.84
O=C1C2C3CCC(C3)C2C(=O)N1c1ccccc1F (stereo not given),-0.46
O=C(OCc1ccccc1)c1cccc(N2C(=O)C3C4CCC(C4)C3C2=O)c1 (stereo not given),0.3
COc1ccc(C)cc1NC(=O)C1CCN(C(=O)c2ccccc2C)CC1,-0.49
CC1CC(C)CN(C(=O)CSC2=Nc3ccccc3C3=NC(Cc4c[nH]c5ccccc45)C(=O)N23)C1 (stereo not given),-0.23
COc1ccc(C2C(C(=O)NCCN(C)C)CCC(=O)N2c2ccc3c(c2)OCO3)cc1 (stereo not given),-0.25
O=C(Nc1cccc(-c2nc3cc(Cl)ccc3o2)c1)c1ccc(Br)o1,-0.44
CC1(C)C(=O)N(Cc2ccc([N+](=O)[O-])cc2)c2ccccc2N1C(=O)c1ccc(Br)cc1,-0.47
Cc1cc(C(=O)Nc2sc3c(c2C(=O)OC(C)C)CCCC3)ccc1[N+](=O)[O-],1.6
COc1ccc(OC(=O)c2ccc(N3C(=O)C4C5CCC(C5)C4C3=O)cc2)cc1 (stereo not given),0.48
Cc1ccc(Cl)cc1NC(=O)c1cc(-c2cccs2)nc2ccccc12,-3*
Cc1cccc(C(=O)Nc2sc3c(c2C(=O)NCc2ccco2)CCCC3)c1,-0.65
CN(Cc1ccccc1)S(=O)(=O)c1ccc(C(=O)Nc2nc(-c3ccccn3)cs2)cc1,-0.16
CCN1CCN(c2cc(C)c3cc(NC(=O)Cc4cccc(C)c4)ccc3n2)CC1,-1.5
CC1CCCC(C)N1CCNC(=O)CCN1C(=O)COc2ccccc21 (stereo not given),-0.4
COc1ccc(C(=O)Oc2cccc3cccnc23)cc1OC,-0.37
COc1cc(C(=O)N2CCc3ccccc32)c([N+](=O)[O-])cc1OC,0.48
Cc1ccc(NS(C)(=O)=O)c(Br)c1,-0.74
CC(C)c1ccc(NC(=O)c2cc(-c3cccs3)nc3ccccc23)cc1,-0.09
CCc1ccccc1Nc1ncnc2c1cnn2-c1ccc(OC)cc1,-0.22
O=S(=O)(NCc1ccccc1)c1cnc[nH]1,0.37
O=C(c1ccc(Cn2cc([N+](=O)[O-])cn2)cc1)N1CCSCC1,-0.11
COc1ccc(Br)cc1CN1C(=O)c2ccccc2C1C(=O)NC1CCC(C)CC1 (stereo not given),-1
O=[N+]([O-])c1cc(S(=O)(=O)C(Cl)(Cl)Br)ccc1NC1CCCCC1,-1.4
Cc1cccc(C)c1OCCCCCCN1CCOCC1,-0.51
SMILES,Measles inh
CCOc1ccc(NC(=O)CN2C(=O)C3C4CCC(C4)C3C2=O)cc1 (stereo not given),-3.2*
COc1ccc(-c2cc(C3CC3)nc3sc(C(=O)c4cccs4)c(N)c23)cc1,2.2
Cc1nc(NCc2ccccc2)c2sc3nc4c(cc3c2n1)COC(C)(C)C4,0.39
Cc1cc(C)cc(Nc2ncnc3c2cnn3-c2ccccc2)c1,-0.32
COc1ccccc1COc1ccc2c(C)c(CCC(=O)O)c(=O)oc2c1,0.48
c1ccc(-c2nc3ccccc3nc2-c2cccs2)cc1,-1.8
COc1ccc(OCC(=O)Nc2ncc(Cc3ccc(F)cc3)s2)cc1,-0.48
Nc1cccc(C(=O)CC2(O)C(=O)Nc3ccccc32)c1 (stereo not given),0.23
COCCCNC(=O)c1ccc2c(=O)n(CCOC)c(=O)[nH]c2c1,0.63
Cc1nc(N=C(NC(=O)c2ccccc2)NC(=O)c2ccccc2)nc2ccccc12,0
O=C(CCN1C(=O)COc2ccccc21)NCCN1CCc2ccccc2C1,-6.4*
CCCCN(CCCC)S(=O)(=O)c1cc(Br)cc2c1N(C(C)=O)CC2,-0.06
O=C(Cc1ccccc1)Oc1ccc(N2C(=O)C3C4CCC(C4)C3C2=O)cc1 (stereo not given),-6.4*
CCCCOc1ccc(N2C(=O)C3C4C=CC(C4)C3C2=O)cc1 (stereo not given),-3.3*
Clc1cccc(CSc2nnc3sc4ccccc4n23)c1,0.09
CC(=O)N1c2ccc(S(=O)(=O)Nc3cc(C)ccn3)cc2CC1C (stereo not given),0.13
Cc1ccc(-c2nc3ccccc3o2)cc1NC(=O)c1cccs1,0.77
c1ccc(-c2cn3c4ccccc4n(CCN4CCCCC4)c3n2)cc1,-3.1*
Cc1ccc(Nc2cc(C)nc(-c3ccccc3)n2)cc1,-3.7*
CCCCCCCSc1nnc2nc(C)cc(C)n12,-3.1*
COc1cc(C2Nc3cccc4cccc(c34)N2)cc(Br)c1O,0.32
CCN(CCNS(=O)(=O)c1cc(Br)cc2c1N(C(C)=O)CC2)c1ccccc1,0.44
Cc1ccc2nc(-c3ccc(C)o3)c(Nc3ccc(F)cc3)n2c1,-1.1
CC1(C)CC(=O)c2cc(C(=O)NC(C)(C)C)c(=O)n(-c3ccccc3)c2C1,1.9
NS(=O)(=O)c1ccc(CCNC(=O)C2CCCN(S(=O)(=O)c3cccc4nsnc34)C2)cc1 (stereo not given),-0.81
COc1ccc(-c2ccc3c(N)c(C(=O)Nc4ccc(C(C)=O)cc4)sc3n2)cc1,-0.06
CCC(=O)N1CCc2cc(S(=O)(=O)CCC(=O)N(C)c3ccc(OC)cc3)ccc21,-0.11
CCN(c1ccccc1)S(=O)(=O)c1ccc2[nH]cc(C(=O)NC3CCCCC3)c(=O)c2c1,-2.1
